Several values for one entry are separate records, joined by “and”; a condition that tells them apart may be missing. Equal values may be shown once. For part of these data: Potency and affinity values are given separately. Activity calls are given as the source filed them. Unless noted, the rule behind the calls is not given here.

Experiment [1] can be described thus: antimalarial activity against Dd2 strain (AID 2302;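 active = growth inhibition above 50% at the single 2 µM test dose, taken to imply half-maximal potency below 2 µM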;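 note: 0% = DMSO untreated growth and 100% = chloroquine plus artemisinin killed control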). The note with it: P. falciparum Dd2 in RBCs, LDH growth readout, 72 h; at 2 µM; stronger effect = higher value.
Experiment [2] can be described thus: HepG2 cytotoxicity, primary screen, cytotoxicity control for P. falciparum antimalarial project, cell-based, ATP luminescence (AID 2303;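 active = inhibition above 50%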;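 note: 0% = DMSO wells and 100% = digitonin-killed cells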). The settings on record: HepG2 viability, 24-48 h, at 10 µM, stronger effect = higher value.
The target in experiment [3] is L-lactate dehydrogenase (Plasmodium falciparum (isolate CDC / Honduras)) (UniProt Q27743). The experiment can be described thus: PfLDH activity inhibition – cell lysate, 3D7 strain, counter-screen for P. falciparum growth inhibition project (AID 2304).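 Note: 0% = vehicle and 100% = reference inhibitor.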 The settings on record: P. falciparum 3D7 crude extract, LDH APAD/NBT absorbance; at 2 µM; stronger effect = higher value. Background: The purpose of a counterscreen is to sort out artefacts and off-target activity.
L-lactate dehydrogenase (Plasmodium falciparum (isolate CDC / Honduras)), sequence (Q27743 whole entry, looked up): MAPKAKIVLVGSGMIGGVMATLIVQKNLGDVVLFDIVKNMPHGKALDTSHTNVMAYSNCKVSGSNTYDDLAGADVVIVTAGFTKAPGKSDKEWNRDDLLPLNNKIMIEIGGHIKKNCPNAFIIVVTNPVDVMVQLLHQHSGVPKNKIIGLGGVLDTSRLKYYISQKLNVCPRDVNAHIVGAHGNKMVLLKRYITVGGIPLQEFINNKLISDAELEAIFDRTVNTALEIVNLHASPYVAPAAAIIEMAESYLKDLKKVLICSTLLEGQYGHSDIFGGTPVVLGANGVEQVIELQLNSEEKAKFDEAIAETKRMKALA

Experiment [4] is described as follows: inhibition of 3D7 malaria parasite growth – strain 3D7 (AID 2306).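 Note: 0% = DMSO wells and 100% = chloroquine plus artemisinin control wells.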 The settings on record: P. falciparum 3D7 erythrocytic growth, LDH absorbance, 72 h; at 2 µM; stronger effect = higher value.
Experiment [5] addresses Calcium-dependent protein kinase 1 (Plasmodium falciparum (isolate 3D7)) (UniProt P62344). The experiment can be described thus: PfCDPK1 kinase inhibitors, biochemical, TCAMS library (AID 1159585; cut-off not given, nearly all actives have IC50 up to about 0.98 µM;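 note: inhibitors leave more ATP so luminescence rises with inhibition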). The note with it: recombinant PfCDPK1, Kinase-Glo ATP depletion luminescence. (In general: Kinase-Glo measures the ATP left after a reaction by luminescence.)
The target in experiment [6] is Plasmodium falciparum protein kinase 6 (PK6, PF3D7_1337100) (UniProt Q8IDW1). The experiment can be described thus: PfPK6 kinase inhibitors, biochemical, TCAMS library (AID 1159586). The settings on record: recombinant PfPK6, Kinase-Glo ATP depletion luminescence.
Plasmodium falciparum protein kinase 6 (PK6, PF3D7_1337100), sequence (Q8IDW1 1-305): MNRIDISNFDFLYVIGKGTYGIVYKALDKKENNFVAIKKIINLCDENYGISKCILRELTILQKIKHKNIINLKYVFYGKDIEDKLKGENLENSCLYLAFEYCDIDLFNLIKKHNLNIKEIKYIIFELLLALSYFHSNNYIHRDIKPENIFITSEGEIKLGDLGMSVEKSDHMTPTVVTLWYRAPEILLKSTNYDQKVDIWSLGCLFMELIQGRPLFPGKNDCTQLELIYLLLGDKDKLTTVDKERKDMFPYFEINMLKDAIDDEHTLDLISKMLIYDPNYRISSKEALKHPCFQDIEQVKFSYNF
Experiment [7] deals with Protein kinase 7 (PK7), Plasmodium falciparum 3D7 (PF3D7_0213400) (UniProt Q7YTF7). The experiment can be described thus: inhibition of Plasmodium PK7 catalytic activity – biochemical, TCAMS antimalarial set, Kinase-Glo luminescence (AID 1159587). The note with it: recombinant PfPK7, Kinase-Glo ATP depletion luminescence.
Protein kinase 7 (PK7), Plasmodium falciparum 3D7 (PF3D7_0213400), sequence (Q7YTF7 1-343): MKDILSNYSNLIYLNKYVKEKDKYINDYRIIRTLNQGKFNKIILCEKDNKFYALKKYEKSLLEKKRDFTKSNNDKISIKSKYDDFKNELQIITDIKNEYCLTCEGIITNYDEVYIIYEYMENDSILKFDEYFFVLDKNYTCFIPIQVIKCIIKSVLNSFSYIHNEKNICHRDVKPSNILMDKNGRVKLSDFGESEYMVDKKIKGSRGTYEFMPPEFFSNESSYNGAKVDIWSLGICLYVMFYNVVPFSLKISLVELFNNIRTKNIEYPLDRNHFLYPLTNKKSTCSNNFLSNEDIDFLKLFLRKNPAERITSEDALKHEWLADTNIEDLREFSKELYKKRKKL
In experiment [8] the target is Calcium-dependent protein kinase 4 (Plasmodium falciparum (isolate 3D7)) (UniProt Q8IBS5). The experiment is described as follows: PfCDPK4 kinase inhibitors, biochemical, TCAMS library (AID 1159588; cut-off not given, nearly all actives have IC50 up to about 0.91 µM). The settings on record: recombinant PfCDPK4, Kinase-Glo ATP depletion luminescence.
Calcium-dependent protein kinase 4 (Plasmodium falciparum (isolate 3D7)), sequence (Q8IBS5 whole entry, looked up): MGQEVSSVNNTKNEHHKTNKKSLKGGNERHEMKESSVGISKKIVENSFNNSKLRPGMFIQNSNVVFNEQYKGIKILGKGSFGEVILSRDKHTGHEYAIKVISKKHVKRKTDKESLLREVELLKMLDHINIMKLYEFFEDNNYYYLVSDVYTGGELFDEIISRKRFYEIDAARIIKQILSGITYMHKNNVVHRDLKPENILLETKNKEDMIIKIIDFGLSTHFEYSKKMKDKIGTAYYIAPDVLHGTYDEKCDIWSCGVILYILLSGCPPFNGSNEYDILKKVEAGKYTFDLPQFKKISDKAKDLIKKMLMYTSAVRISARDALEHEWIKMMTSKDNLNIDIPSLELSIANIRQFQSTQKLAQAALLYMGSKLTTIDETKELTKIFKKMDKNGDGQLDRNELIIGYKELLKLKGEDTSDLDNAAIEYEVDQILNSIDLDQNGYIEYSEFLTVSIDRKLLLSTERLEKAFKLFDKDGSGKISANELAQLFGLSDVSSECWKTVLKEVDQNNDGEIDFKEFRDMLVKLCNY
A short description of experiment [9]: liver-stage malaria parasite growth inhibition, primary screen, cell-based, HepG2, luciferase luminescence, HepG2 viability (AID 624349; in the data active = parasite load remaining mostly below about 12%, no sharp cut-off; inactive = mostly above about 10%;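 note: 100% = mean of DMSO negative control wells on the same plate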). The note with it: P. berghei liver stage in HepG2, luciferase luminescence, concentration not given here; parasite load remaining: stronger effect = lower value; viability: measured here: HepG2 viability without parasites.
The nature of experiment [10]: Cy5 fluorescence interference with SSB-bound oligo, artefact control for HCV NS3 helicase inhibitor project, biochemical, NIH Clinical Collection, E. coli SSB (AID 743268).
In experiment [11] the test system is Hepatitis C virus NS3 helicase. The experiment can be described thus: HCV NS3 helicase inhibitors, primary screen, biochemical, fluorescence polarization, NIH Clinical Collection (AID 743270). The note with it: NS3 helicase binding to Cy5-dT15 DNA, stronger effect = higher value, concentration not given here. For orientation: Polarisation of emitted light reports the rotation of a fluorescent probe.

In experiment [12] the target is Single-stranded DNA-binding protein (Escherichia coli (strain K12)) (UniProt P0AGE0). The experiment is described as follows: E. coli SSB displacement from DNA, counter-screen for HCV NS3 helicase inhibitor project, biochemical, fluorescence polarization, NIH Clinical Collection (AID 743271; in the data active = inhibition above about 28%). The settings on record: stronger effect = higher value, concentration not given here.

The nature of experiment [13]: fluorescence interference in NS3h assay format, artefact control for HCV NS3 helicase inhibitor project, biochemical, NIH Clinical Collection (AID 743272).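 Note: HCV NS3 helicase with a Cy5 labelled single stranded DNA probe.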 The note with it: fluorescence interference counterscreen, stronger effect = lower value.
Experiment [14] in a line: sensitizers of A549 cells to miR-34 induction, primary screen, imaging, A549 dox-inducible miR-34, nuclei and caspase counts (AID 1347080;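 active = compounds whose cell count with miR-34 switched on is under 0.7 times the count with it off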). The note with it: A549 miR-34 inducible, Hoechst nuclei count, 48 h.
In experiment [15] the test system is F380Y. The experiment can be described thus: modulators of BK channel variants, profiling panel, selectivity assay, cell-based, U2OS BacMam, thallium flux, beta subunits (AID 1259406;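 active = thallium flux through the channel raised or lowered by more than 3 SD from vehicle-only wells, actives on both sides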;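 note: initial slope of Thallos dye fluorescence rise after thallium is added; log ratio against the mean of 0.3% DMSO vehicle wells on the same plate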). The settings on record: at 30 µM.
Experiment [16] concerns F380Y/beta2Delta. Described as above. The note with it: at 30 µM.
Experiment [17] has as its system R275C. Described as above. The note with it: at 30 µM.
The subject of experiment [18] is R275C/beta1. The experiment is described as above. The note with it: at 30 µM.
Experiment [19] deals with R275C/beta2Delta. Described as above. The settings on record: at 30 µM.
In experiment [20] the test system is R275C/Slo1WT/beta2. The description is as above. The note with it: at 30 µM.

Calcium-dependent protein kinase 1 (Plasmodium falciparum (isolate 3D7)), sequence (P62344 whole entry, looked up): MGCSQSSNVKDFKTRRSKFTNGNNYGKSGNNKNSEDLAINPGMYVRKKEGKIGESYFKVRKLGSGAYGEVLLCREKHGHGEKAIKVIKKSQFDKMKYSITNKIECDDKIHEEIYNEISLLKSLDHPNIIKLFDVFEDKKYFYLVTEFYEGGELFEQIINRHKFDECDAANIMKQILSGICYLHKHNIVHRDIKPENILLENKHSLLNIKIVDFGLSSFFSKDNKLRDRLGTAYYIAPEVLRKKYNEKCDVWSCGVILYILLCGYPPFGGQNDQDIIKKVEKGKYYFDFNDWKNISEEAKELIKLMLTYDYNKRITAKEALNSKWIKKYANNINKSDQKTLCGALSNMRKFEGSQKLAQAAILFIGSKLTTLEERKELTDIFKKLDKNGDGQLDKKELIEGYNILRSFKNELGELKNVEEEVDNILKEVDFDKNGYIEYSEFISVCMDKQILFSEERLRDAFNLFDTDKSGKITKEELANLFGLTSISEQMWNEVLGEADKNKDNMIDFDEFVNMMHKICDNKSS

`CC[C@H]1CN2CC[C@H]1C[C@H]2[C@H](O)c1cc(/C=C/c2ccccc2)nc2ccc(OC)cc12`: the growth inhibition in experiment [1] and in experiment [4] was 99% (active) throughout. The results for the inhibition in experiment [2] and in experiment [3] were 16% (inactive) and -1% (inactive), respectively. In addition, the outcome in [5], in [6], in [7] and in experiment [8] was inactive.

Turning to `CC[C@H]1C[N+]2([O-])CC[C@@H]1C[C@H]2[C@H](O)c1cc(-c2ccccc2)nc2ccc(OC)cc12`, the growth inhibition in [1] was 97% (active); in experiment [4], 99% (active). Also, the inhibition (usually the drop in the measured response relative to a control, in per cent) in experiment [2] was -11% (inactive); in experiment [3], 0% (inactive). The result in [5], in experiment [6], in [7] and in experiment [8] was inactive.

As to `COc1cccc(CN2CCC(CCOC(c3ccccc3)c3ccc(Cl)cc3)CC2)c1O` (stereo not given), the growth inhibition is 100% (active) in [1] and 99% (active) in experiment [4]. Besides, the inhibition in experiment [2] was 22% (inactive); in experiment [3], -2% (inactive). The result in experiment [5], in [6], in experiment [7] and in [8] was inactive.

With `NCC(=O)c1cc2c(cc1N)OCCO2`, the growth inhibition in experiment [1] is 42% (inactive); in [4], 89% (active). Also, the values for the inhibition in [2] and in experiment [3] were 64% (active) and 0% (inactive), respectively. Also, the outcome in [5], in experiment [6], in [7] and in [8] was inactive.

As to `O=C(c1cc(C(F)(F)F)cc(C(F)(F)F)c1)N1CC[C@H](CCN2CCC3(CC2)C(=O)NCN3c2ccccc2)C[C@H]1Cc1ccc(Cl)c(Cl)c1`, the growth inhibition in [1] was 77% (active); in experiment [4], 100% (active). The inhibition in experiment [2] is 19% (inactive); in experiment [3] it was -4% (inactive). The result in [5], in experiment [6], in experiment [7] and in experiment [8] was inactive.

Consider `CN1CCC(COC(=O)C(O)(c2ccccc2)c2ccccc2)C1` (stereo not given), for which the results for the growth inhibition in experiment [1] and in [4] were 4% (inactive) and 98% (active), respectively. Also, the results for the inhibition in [2] and in [3] were 0% (inactive) and -4% (inactive), respectively. In addition, the result in experiment [5], in experiment [6], in experiment [7] and in experiment [8] was inactive.

For the compound `CN1CC(c2ccc(Cl)c(Cl)c2)OC1=N` (stereo not given), the growth inhibition was 3% (inactive) in experiment [1] and 99% (active) in experiment [4]. Also, the inhibition in experiment [3] is 2% (inactive). In addition, the outcome in experiment [5], in experiment [6], in experiment [7] and in [8] was inactive.

Take `CS(=O)(=O)Nc1ccc(Cc2noc(-c3ccc4[nH]cc(CCN)c4c3)n2)cc1`: the parasite load remaining in experiment [9] was 62% (inactive). Moreover, the viability (commonly a read-out of living cells in per cent, often relative to untreated cells) in [9] worked out at 68.7%. For the same compound, the fluorescence ratio in [10] was 0.59 (active); in experiment [13], 0.8 (active). The inhibition was 3.28% (inactive) in experiment [11] and 36.6% (active) in experiment [12]. For the same compound, the fold change was 0.897 (inactive) in [14] (stronger effect = lower value); 0.9 (inactive) in experiment [14] (stronger effect = lower value, cell number ratio, induced over uninduced); 2.28 and 0.865 in experiment [14] (measured here: relative caspase fold change +Dox/-Dox). The cell count was 9380 and 8560 in experiment [14] (measured here: total cells with miR-34 induction, stronger effect = lower value); 10500 and 9520 in experiment [14] (measured here: total cells without miR-34 induction). Besides, the log fold change Tl+ flux was -0.0227 (inactive) in experiment [15]; -0.088 (inactive) in experiment [16]; -0.054 (inactive) in [17]; 0.0159 (inactive) in experiment [18]; -0.0492 (inactive) in experiment [19]; 0.0125 (inactive) in experiment [20].

In the case of `CC(Cc1ccc(OCCCCOc2ccccc2)cc1)NCCc1ccccc1Cl` (stereo not given), the figures for the growth inhibition in experiment [1] and in [4] were 58% (active) and 97% (active), respectively. The results for the inhibition in experiment [2] and in experiment [3] were 100% (active) and 1% (inactive), respectively. In addition, the result in [5], in experiment [6], in [7] and in experiment [8] was inactive.

`Oc1ccccc1CNCC(O)c1cccc(C(F)(F)F)c1` (stereo not given): the growth inhibition in [1] is 97% (active); in experiment [4], 100% (active). Further, the inhibition in experiment [2] was 1% (inactive); in experiment [3] it was 0% (inactive). Further, the outcome in experiment [5], in experiment [6], in [7] and in experiment [8] was inactive.

As to `CC[C@H]1CN2CC[C@H]1C[C@H]2[C@H](O)c1cc(-c2cccc(F)c2)nc2ccc(OC)cc12`, the figures for the growth inhibition in experiment [1] and in experiment [4] were 97% (active) and 99% (active), respectively. For the same compound, the values for the inhibition in experiment [2] and in experiment [3] were 34% (inactive) and 5% (inactive), respectively. The result in experiment [5], in [6], in experiment [7] and in experiment [8] was inactive.

Regarding `O=c1c2ccccc2[nH]c(=S)n1-c1ccccc1`, the log fold change Tl+ flux in experiment [15] is -0.0122 (inactive); in experiment [16], 0.0408 (inactive); in experiment [17], -0.0195 (inactive); in [18] it was 0.0238 (inactive); in experiment [19] it was -0.000731 (inactive); in experiment [20] it was -0.0521 (inactive).

As to `COc1ccc(CCNCc2ccc3nc(N)cc(C)c3c2)cc1`, the values for the growth inhibition in experiment [1] and in experiment [4] were 86% (active) and 100% (active), respectively. The inhibition is 23% (inactive) in experiment [2] and -5% (inactive) in experiment [3]. The outcome in [5], in experiment [6], in experiment [7] and in [8] was inactive.

On to `CC(O)(CS(=O)(=O)c1ccc(F)cc1)C(=O)Nc1ccc(C#N)c(C(F)(F)F)c1` (stereo not given), for which the parasite load remaining in experiment [9] is 85.6% (inactive) and 26.5% (inactive). Also, the viability in experiment [9] was 71.8% and 108%. Further, the fluorescence ratio was 1 (inactive) in experiment [10] and 0.95 (inactive) in [13]. The inhibition in [11] is 0.4% (inactive); in experiment [12], -0.87% (inactive). Moreover, the log fold change Tl+ flux in [15] was -0.0003 (inactive); in experiment [16] it was -0.0358 (inactive); in experiment [17], -0.0123 (inactive); in [18], 0.266 (active); in [19], 0.179 (active); in [20], -0.00212 (inactive).

As to `O=C(/C=C/c1ccc(Cl)c(Cl)c1)NC1CCC(CN2CCC(c3c[nH]c4cc(O)ccc34)CC2)CC1` (stereo not given), the growth inhibition in experiment [1] was 98% (active); in experiment [4], 100% (active). Besides, the inhibition was 18% (inactive) in experiment [2] and -10% (inactive) in experiment [3]. Moreover, the outcome in experiment [5], in experiment [6], in [7] and in experiment [8] was inactive.

Consider `O=c1[nH]c(=S)[nH]c(O)c1C=C1C=CC=N1`, for which the log fold change Tl+ flux is 0.0328 (inactive) in experiment [15]; 0.06 (inactive) in experiment [16]; 0.0249 (inactive) in [17]; 0.101 (inactive) in experiment [18]; 0.0741 (inactive) in experiment [19]; -0.0255 (inactive) in experiment [20].

Consider `COc1cccc(/C=C/C(=O)NC2CCC(CN3CCC(c4c[nH]c5ccccc45)CC3)CC2)c1` (stereo not given), for which the growth inhibition in experiment [1] is 26% (inactive) and 38% (inactive); in experiment [4], 94% (active) and 100% (active). Further, the inhibition was 19% (inactive) and 30% (inactive) in experiment [2]; -1% (inactive) and 6% (inactive) in experiment [3]. The result in experiment [5], in experiment [6], in [7] and in [8] was inactive.

As for `Cc1ccc(S(=O)(=O)N2CN3CCN(C3)C2)cc1`, the log fold change Tl+ flux was -0.028 (inactive) in experiment [15]; -0.0357 (inactive) in [16]; 0.0146 (inactive) in experiment [17]; -0.00993 (inactive) in experiment [18]; -0.021 (inactive) in experiment [19]; 0.0283 (inactive) in [20].

The values above are taken from PubChem BioAssay.
